Active and inactive are the calls of the source.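 Rule for the calls, unless noted: active = visual image review flags a hit and inhibition of aggregation exceeds 20%; inconclusive = visual hit but inhibition at or below 20%; inactive = no hit on visual image review.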
Columns and labels:
[1] = inhibitors of TNFa-induced NFkB p65 translocation, primary screen, imaging, HUVEC, MLSMR starter and 10KST1 sets (AID 438;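 active = inhibition above 20% together with a positive visual image hit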;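 note: compound added about 3h40 before a 20 min TNFalpha stimulation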;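 for inhibition: signal is the nuclear over cytoplasmic p65 intensity ratio per well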); settings: HUVEC TNFa-induced p65 nuclear translocation; cell count: measured here: nuclei count (cytotoxicity indicator), at 2.08 µM; inhibition: at 2 µM, stronger effect = higher value, 0% TNFa-plus-vehicle, 100% no-TNFa wells
[2] = reduction of polyQ htt aggregates in cells – imaging, exon1htt(103Q)mCFP cells, high-content imaging, primary screen (AID 483); settings: exon1htt(103Q)mCFP cell line, aggregate imaging, at 2 µM; inhibition of aggregation: stronger effect = higher value; nuclei count: measured here: cell count, toxicity;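 note: compound exposure lasted 3 days before fixation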;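 for nuclei count: percent of the per-plate median nuclei count of sample wells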
[3] = endothelial E-selectin expression blockers – imaging, HUVEC, immunofluorescence, MLSMR starter and 10KST1 sets, primary screen (AID 487;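 active = visually confirmed hit in the image check and inhibition above 20%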;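 for inhibition: signal is fraction of cell area covered by stained E-selectin grains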;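 for nuclei count: 100% = median nuclei count of all wells on the same plate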); settings: HUVEC TNFalpha-induced E-selectin immunofluorescence imaging, at 2 µM; inhibition: stronger effect = higher value; nuclei count: measured here: cell number, toxicity
[4] = target: Voltage-gated potassium channel subunit beta-2 (Rattus norvegicus) (UniProt P62483); assay: inhibitors of rat Kvbeta2 reductase activity – biochemical, NADPH fluorescence, primary screen (AID 622;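 active = fluorescence slope higher than the sample average by over 3 SD, cut at about -0.22 in these data, passing the limit was not always enough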;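 note: slope of raw intensity against log time taken from 70 to 1610 s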); settings: recombinant KvBeta, 4-cyanobenzaldehyde reduction, at 10 µM, stronger effect = higher value
Chain of Voltage-gated potassium channel subunit beta-2 (Rattus norvegicus) (P62483 whole entry, looked up): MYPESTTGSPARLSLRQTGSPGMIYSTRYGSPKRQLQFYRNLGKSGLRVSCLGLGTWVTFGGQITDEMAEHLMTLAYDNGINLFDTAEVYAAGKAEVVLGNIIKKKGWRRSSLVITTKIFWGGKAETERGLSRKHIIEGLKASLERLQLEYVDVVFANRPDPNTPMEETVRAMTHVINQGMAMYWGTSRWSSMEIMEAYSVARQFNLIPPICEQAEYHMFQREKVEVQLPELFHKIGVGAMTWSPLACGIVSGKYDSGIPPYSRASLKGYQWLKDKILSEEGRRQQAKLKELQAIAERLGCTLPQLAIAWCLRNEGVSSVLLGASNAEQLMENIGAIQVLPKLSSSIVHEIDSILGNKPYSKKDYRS

[5] = target: Voltage-gated potassium channel subunit beta-2 (Rattus norvegicus) (UniProt P62483); assay: enhancers of rat Kvbeta2 NADPH turnover – biochemical, NADPH fluorescence, primary screen (AID 623;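 active = NADPH fluorescence slope more negative than the mean of all samples by about 3 SD, 99.7% confidence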;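 note: fluorescence intensity change per second fitted from 20 to 320 s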); settings: Recombinant KvBeta, NADPH fluorescence decrease slope, 10 min; at 10 µM; stronger effect = lower value
[6] = target: Alpha-2C adrenergic receptor (Homo sapiens) (UniProt P18825); assay: compounds altering alpha2C-coupled GIRK flux – cell-based, HEK293 alpha2C/GIRK1/2, thallium flux, primary screen (AID 624;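 active = fluorescence slope after compound addition differing from the mean of all screened samples at 99.7% confidence, in either direction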;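 note: slope of fluorescence ratio to pre-addition baseline per second over 15 to 24 s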); settings: thallium flux BTC fluorescence, at 10 µM, actives lie on both sides
Chain of Alpha-2C adrenergic receptor (Homo sapiens) (P18825 whole entry, looked up): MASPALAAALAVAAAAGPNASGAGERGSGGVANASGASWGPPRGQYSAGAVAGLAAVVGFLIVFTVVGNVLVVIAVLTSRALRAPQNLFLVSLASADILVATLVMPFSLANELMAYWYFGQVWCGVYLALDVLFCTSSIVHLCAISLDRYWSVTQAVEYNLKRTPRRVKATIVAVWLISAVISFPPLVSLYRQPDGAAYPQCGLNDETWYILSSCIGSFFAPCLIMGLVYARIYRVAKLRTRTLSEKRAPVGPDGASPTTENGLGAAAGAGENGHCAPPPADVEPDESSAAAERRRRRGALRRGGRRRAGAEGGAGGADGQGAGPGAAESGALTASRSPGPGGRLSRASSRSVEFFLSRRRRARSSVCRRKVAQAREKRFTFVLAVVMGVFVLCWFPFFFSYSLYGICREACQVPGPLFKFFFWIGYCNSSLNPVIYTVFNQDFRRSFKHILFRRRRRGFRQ

[7] = blockers of RIG-like receptor reporter activation – cell-based, Sendai virus stimulus, luciferase, 10K MLSCN set, TLR/RLR signaling modifier project, primary screen (AID 602276;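 active = inhibition at or above 50% at 10 µM; inactive = inhibition below 50%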;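 note: firefly luciferase from ISG56 promoter only with Renilla not read in this screen; 0% = Sendai virus plus DMSO and 100% = medium plus DMSO without virus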); settings: HEK293 RL24 IRF3 luciferase reporter, at 10 µM, stronger effect = higher value
[8] = TLR3 IRF3 reporter activation blockers – cell-based, poly I:C stimulus, luciferase, 10K MLSCN set, primary screen (AID 602277;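 active = inhibition of the reporter signal at or above 50%; inactive = inhibition below 50%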); settings: HEK293-TLR3 RL24 IRF3 luciferase reporter, at 10 µM, stronger effect = higher value

SMILES	cell count [1]	inhibition [1]	inhibition of aggregation [2]	nuclei count [2] [%]	inhibition [3]	nuclei count [3] [%]	fluorescence slope [4]	NADPH fluorescence slope [5]	slope [6]	inhibition [7]	inhibition [8]
CCOc1ccc(NC(=O)Cn2nnc(-c3ccccc3F)n2)cc1	513	-2.7% (inactive)	19% (inactive)	88.3	-32.4% (inactive)	103	-0.539 (inactive)	2.1e-05 (inactive)	0.00657 (inactive)	9.14% (inactive)	12.8% (inactive)
COCCn1c(C)cc(C(=O)COC(=O)CCN2C(=O)c3ccccc3C2=O)c1C	287	3.2% (inactive)	17.1% (inactive)	96.8	-6.1% (inactive)	97.3	-0.528 (inactive)	6.5e-06 (inactive)	0.00506 (inactive)	3.96% (inactive)	4.05% (inactive)
Cc1ccccc1-n1c(=O)cc(N2CCN(C(=O)c3ccco3)CC2)[nH]c1=O	543	12.5% (inactive)	6.9% (inactive)	116	-8.4% (inactive)	99.7	-0.598 (inactive)	1.7e-05 (inactive)	0.00562 (inactive)	13.5% (inactive)	12.4% (inactive)
Cc1nnc(SCC(=O)NCCN2C(=O)CSC2=O)s1	413	2.2% (inactive)	19.8% (inactive)	65.4	-195% (inactive)	125	-0.606 (inactive)	-1e-05 (inactive)	0.00749 (inactive)	9.12% (inactive)	19.5% (inactive)
C=CCSc1nnc(NC(=O)c2ccc(S(=O)(=O)NCC3CCCO3)cc2)s1 (centres undefined)	245	5.1% (inactive)	-8.6% (inactive)	88.4	-146% (inactive)	114	-0.496 (inactive)	-4.8e-05 (inactive)	0.00603 (inactive)	4.11% (inactive)	11% (inactive)
COc1ccc(OC)c(C2C(C(=O)Nc3ccc(F)cc3)=C(C)Nc3nc(CCCO)nn32)c1 (centres undefined)	666	7.1% (inactive)	-11.2% (inactive)	117	-44% (inactive)	109	-0.427 (inactive)	8.4e-06 (inactive)	0.00613 (inactive)	0.814% (inactive)	11.9% (inactive)
O=S(=O)(Nc1ccn(-c2ccccc2)n1)c1ccc(Br)cc1	395	-1.6% (inactive)	20.2% (inactive)	98	-35.6% (inactive)	119	-0.413 (inactive)	0.000106 (inactive)	0.00791 (inactive)	10.7% (inactive)	17.4% (inactive)
CCN(CC)CCN1C(=O)C(O)=C(C(=O)c2cccs2)C1c1ccc(C)o1 (centres undefined)	343	12.4% (inactive)	-10.4% (inactive)	91.9	-153% (inactive)	111	-0.411 (inactive)	-3.6e-05 (inactive)	0.00478 (inactive)	2.4% (inactive)	-5.17% (inactive)
Cn1cccc1Cc1nnc(SCC(=O)Nc2ccc(F)cc2F)n1-c1ccc(F)cc1	664	-5.5% (inactive)	-16.9% (inactive)	93.7	-12.3% (inactive)	99.4	-0.546 (inactive)	-7.7e-05 (inactive)	0.00521 (inactive)	10.4% (inactive)	32.3% (inactive)

— PubChem BioAssay
